This is an account of results in PubChem BioAssay AID720541 (National Center for Advancing Translational Sciences (NCATS), 2013).

Among all 1,300 compounds or so, about 420 (32%) were called active. Not shown: some 32% with an inconclusive outcome. Calls come from the whole dose curve; as a rule, active = well fitted inhibition curve with a large enough effect; inconclusive = small, poorly fitted or top-dose-only effect; inactive = no such curve, though single readings can be large or run the other way. The list shows a part of the results. A call without a number means that no potency is given here.
Potency is the fitted concentration of half-maximal effect.

This experiment deals with C-terminal-binding protein 1 (Homo sapiens) (UniProt Q13363). In words: qHTS for Inhibitors of the Phosphatase Activity of Eya2: Carboxyl-terminal binding protein (CtBP) Counterscreen for Cherry-picked Compounds. Note: nearly all actives have a fitted effect of over 65% in size. The conditions noted are these: purified protein-protein binding, AlphaScreen, 3 h; series mostly up to 46.1 µM. In a few lines:
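Cherry-picked compounds (final 2.5 nM–46 uM) were incubated 2 h at RT with 25 nM CtBP-6xHIS and 25 nM GST-E1A. Alpha beads (20 ug/mL) were then added for 1 h, light-protected; DMSO and E1A peptide inhibitor wells set the normalization.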
A general note: qHTS replaces the single test concentration by a dilution series.
In the case of `O=C(Nc1nc2c(F)cc(F)cc2s1)c1ccc([N+](=O)[O-])o1`, the Potency result is “inactive”.

Take `CN(C)Cc1ccccc1Sc1cccc2ccccc12`: the Potency result was “inactive”.

As to `CCOC(=O)c1[nH]c2ccc(C(=O)OC)cc2c1C(=O)OCC`, the Potency was 10.7 µM (active).

Take `O=C(CC1(O)C(=O)Nc2ccccc21)c1ccccc1` (stereo not given): the Potency result was “inactive”.

For the molecule `O=c1nc(-c2ccccc2)c2cc(Cl)ccc2[nH]1`, the Potency is 13.5 µM (active).

In the case of `O=C(Nc1ccc(S(=O)(=O)Nc2cnc3ccccc3n2)cc1)c1ccc(Cl)c([N+](=O)[O-])c1`, the Potency is 2.13 µM (active).

As to `Cc1oc2c(Cl)c(Cl)c(O)c(CN(C)C)c2c1C(=O)c1ccc(Cl)cc1`, the Potency is 15.1 µM (active).

As for `O=C(Oc1ccc(Cl)c2cccnc12)C12CC3CC(CC(C3)C1)C2`, the Potency result is “inactive”.

On to `O=[N+]([O-])c1ccc([N+](=O)[O-])c(Nc2ccc(N3CCOCC3)cc2)c1`, for which the Potency result was “inactive”.

As for `S=c1[nH]nc(-c2ccccn2)n1/N=C/c1ccc(Br)s1`, the Potency is 12 µM (active).

With `CCOC(=O)c1c(NC(=O)/C=C/C(=O)O)sc(C)c1-c1ccc(Cl)cc1`, the Potency entry is “inactive”.

Consider `CN(C)c1ccc(-c2ccnc3c2CC(C)(C(=O)NCCC(F)(F)F)O3)cc1` (stereo not given), for which the Potency entry is “inactive”.

As to `Cc1ccc(OCCSc2nc3ccccc3n2CCC(=O)O)c(C(C)C)c1`, the Potency result is “inactive”.

For the molecule `O=C(NCc1ccccc1)c1ccc2nc(-c3ccco3)c(-c3ccco3)nc2c1`, the Potency is 16.9 µM (active).

On to `CC(=O)Oc1ccc(C(=O)Nc2cc(NC(=O)c3ccc(OC(C)=O)cc3)cc(C(=O)NC(C)(C)C)c2)cc1`, for which the Potency was 15.1 µM (active).

As for `CCN(CC)CCNC(=O)c1ccc(N)cc1`, the Potency entry is “inactive”.

`O=C(CC(=O)c1c(F)cccc1Cl)c1ccccc1O`: the Potency entry was “inactive”.

Consider `O=C(Cn1c(C(=O)N2CCc3ccccc3C2)cc2sccc21)c1ccccc1`, for which the Potency entry was “inactive”.

For the molecule `COc1ccc(Nc2cc3n(c(=O)n2)CCc2cc(OC)c(OC)cc2-3)c(C)c1`, the Potency was 12 µM (active).

Turning to `CCCc1cc(=O)[nH]c(SCC(=O)Nc2ccc(C)cc2)n1`, the Potency result was “inactive”.

For `C[C@H](O)[C@@H]1CN2CCc3c([nH]c4ccc(-c5ccc6c(c5)OCO6)cc34)[C@@H]2C[C@@H]1N(C)C(=O)NC1CCCCC1`, the Potency result is “inactive”.

With `COc1ccc(OC)c(NC(=O)CSc2nc(-c3ccccc3)cc(=O)[nH]2)c1`, the Potency result is “inactive”.

For the molecule `Cc1ccc(Nc2c(-c3ccccn3)nc3ccc(C)cn23)cc1`, the Potency was 4.26 µM (active).

As for `Cc1cccc(NC2=C(NCCO)C(=O)c3ccccc3C2=O)c1`, the Potency was 12 µM (active).

As for `O=C(Nc1ccccc1)c1ccc2nc(-c3ccco3)c(-c3ccco3)nc2c1`, the Potency was 13.5 µM (active).

Turning to `Cc1cccc2cn[nH]c12`, the Potency entry was “inactive”.

As to `O=C(CSc1nc2ccccc2n1CCc1ccccc1)c1ccc(O)c(O)c1`, the Potency result was “inactive”.

Take `O=C(O)c1ccc(N/N=C/c2cc3cc4c(cc3nc2Cl)OCCO4)cc1`: the Potency entry is “inactive”.

Turning to `O=c1nc2c(O)cccn2c2c1c(=O)[nH]c1ccccc12`, the Potency was 3.79 µM (active).

For the molecule `CCOC(=O)C1CCN(C2=C(NS(=O)(=O)c3ccc(Br)cc3)C(=O)c3ccccc3C2=O)CC1`, the Potency was 5.36 µM (active).

`CC(=O)Nc1ccc(NC(=O)COc2ncnc3ccccc23)cc1`: the Potency entry was “inactive”.

Consider `O=S(=O)(Nc1nnc(-c2ccccc2)s1)c1ccc(Cl)cc1`, for which the Potency was 16.9 µM (active).

As for `COc1cc(OC)c(OC)cc1CCC(C)NCCC(c1ccccc1)c1ccccc1` (stereo not given), the Potency is 13.5 µM (active).

Take `N#Cc1ccc(C(=O)N2CCC3CC2c2cc(-c4ccccc4)ccc23)cc1` (stereo not given): the Potency result is “inactive”.

As to `CC1CCCCC1Nc1nc2ccc(Cl)cc2n2cnnc12` (stereo not given), the Potency entry is “inactive”.

Consider `Cc1nc(C)c(-c2csc(Nc3ccc(O)c(C(=O)O)c3)n2)s1`, for which the Potency is 15.1 µM (active).

For `COc1cc(OC)c(OC)cc1/C=C/c1nccc2ccccc12`, the Potency was 7.57 µM (active).

`CC(C)S(=O)(=O)c1cnc(-c2ccccn2)nc1N`: the Potency was 13.5 µM (active).

In the case of `COc1ccc(N(CC(=O)N2CCCCC2)S(=O)(=O)c2c(C)nn(C)c2C)cc1`, the Potency result is “inactive”.

Regarding `COC(=O)c1ccc(NC(=O)CSc2nc(=O)n3cccc(C)c3n2)cc1`, the Potency is 13.5 µM (active).

For `Nc1nc2c(c(=O)[nH]1)C(c1cccc3ccccc13)C1=C(N2)c2ccccc2C1=O` (stereo not given), the Potency is 4.26 µM (active).

Take `O=S(=O)(c1ccc(Cl)cc1)N1CCOCC1`: the Potency entry is “inactive”.

Regarding `Cc1cc(=O)n2[nH]c(Nc3cccc(Cl)c3)nc2n1`, the Potency result is “inactive”.

Take `COc1ccc(CC(CC(=O)O)C(=O)Nc2ccc(Cl)c(Cl)c2)cc1` (stereo not given): the Potency entry was “inactive”.

As for `O=C1c2cccc3cccc(c23)C(=O)N1CCCN1CCN(c2ccc(F)cc2)CC1`, the Potency result was “inactive”.

For `Cc1ccc(NC(=O)c2ccc3[nH]c(=O)c(=O)[nH]c3c2)nc1`, the Potency was 6.75 µM (active).

In the case of `O=C1C(Nc2cccc(O)c2)=C(N2CCCCC2)C(=O)c2ccccc21`, the Potency was 19 µM (active).

With `Cc1ccc(NC(=S)N2CCc3[nH]c4ccccc4c3C2)cc1`, the Potency entry was “inactive”.

With `O=C(CSc1nnc2c(n1)[nH]c1ccccc12)Nc1ccc(S(=O)(=O)Nc2ncccn2)cc1`, the Potency was 5.36 µM (active).

For `Cc1ccc(/C=C/C(=O)Nc2ccc(N(C)C)cc2)o1`, the Potency was 15.1 µM (active).

As for `O=C(CSc1nnc2c(n1)[nH]c1ccccc12)Nc1cccc(S(=O)(=O)N2CCOCC2)c1`, the Potency entry was “inactive”.

Turning to `CCN1C(=O)c2cccc3c(S(=O)(=O)N(C(C)=O)c4ccc(OC(C)=O)cc4)ccc1c23`, the Potency was 12 µM (active).

As to `COc1ccc(C2NC(C(=O)O)Cc3c2[nH]c2ccccc32)cc1CN1CCN(c2ccc(F)cc2)CC1` (stereo not given), the Potency result is “inactive”.

`CCC(=O)N1c2ccc(S(=O)(=O)N3CCN(c4ccc([N+](=O)[O-])cc4)CC3)cc2CC1C` (stereo not given): the Potency entry was “inactive”.

In the case of `COc1cc(NC(=O)c2cccs2)c(OC)cc1NC(=O)CCn1nnc2ccccc21`, the Potency is 12 µM (active).

In the case of `Cc1c(CCC(=O)O)c(=O)oc2c(C)c(OCc3cc4c(cc3Cl)OCO4)ccc12`, the Potency was 13.5 µM (active).

On to `CCOc1ccc(Nc2cc3n(c(=O)n2)CCc2cc(OC)c(OC)cc2-3)cc1`, for which the Potency was 5.36 µM (active).

Take `Cc1cc(C)c2c(/C=C/c3ccc(N(C)C)cc3)ccnc2c1`: the Potency is 13.5 µM (active).

In the case of `COc1ccc(CCn2c(=N)c(C(=O)NCC3CCCO3)cc3c(=O)n4ccccc4nc32)cc1` (stereo not given), the Potency is 12 µM (active).

With `Cc1cccc(NC(=O)COC(=O)c2cccc3c2C(=O)c2ccccc2C3=O)c1C`, the Potency entry is “inactive”.

Regarding `Cc1cc(C)c(NC(=O)CSc2ccc(-c3ccccn3)nn2)c(C)c1`, the Potency was 3.38 µM (active).

Regarding `CNc1ccc(C=C2c3ccccc3-c3ccccc32)cc1`, the Potency was 12 µM (active).

As to `COc1ccc(C(=O)N2CCOCC2)cc1S(=O)(=O)N1CCCc2ccccc21`, the Potency result was “inactive”.

With `CC1C(c2ccccc2)=Nn2c(=O)n(-c3ccccc3)c(=O)n21` (stereo not given), the Potency entry is “inactive”.

Turning to `Cc1cc(NC(=O)c2cccs2)cc(-c2nc3ncccc3o2)c1O`, the Potency entry was “inactive”.
